Reference: PubChem BioAssay (EPA / NIEHS)
The source made the active and inactive calls. Rule for the calls: active = hit-call score of the fitted dose curve at least 0.9, where 1 is the maximum; inactive = score below 0.9.

How the values were obtained:
Conditions in all cases: mRNA level, 48 h; actives raise or lower the signal
[1] = read-out: Interleukin 6 (IL6), IL6 (gene 3569); test: LTEA_HepaRG_IL6: Life Technologies and Expression Analysis (LTEA) Assay for Interleukin 6 (IL6) using HepaRG (AID 2283509)
How it was run: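 HepaRG, ~100,000 cells/well, 48 h pre-culture; serum-free induction medium; cmpd 8-pt half-log from 100 uM, 0.5% DMSO, duplicate, 48 h. Lysis in RLT, TaqMan qRT-PCR; gain or loss vs DMSO.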

[2] = read-out: Interleukin 6 Receptor (IL6R), IL6R (gene 3570); test: LTEA_HepaRG_IL6R: Life Technologies and Expression Analysis (LTEA) Assay for Interleukin 6 Receptor (IL6R) using HepaRG (AID 2283510);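 for AC50: TaqMan qRT-PCR signal normalized to ACTB GAPDH and POLR2A housekeeping genes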
How it was run: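 Differentiated human HepaRG cells, plated 48 h then switched to serum-free induction medium, were dosed in duplicate for 48 h at eight half-log concentrations up to 100 uM in 0.5% DMSO. IL6R mRNA quantified by qRT-PCR, normalized to ACTB/GAPDH/POLR2A; bidirectional fit versus DMSO.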

[3] = read-out: Potassium channel subfamily K member 1 (KCNK1), KCNK1 (gene 3775); test: LTEA_HepaRG_KCNK1: Life Technologies and Expression Analysis (LTEA) Assay for Potassium channel subfamily K member 1 (KCNK1) using HepaRG (AID 2283511)
How it was run: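 Gain or loss of KCNK1 mRNA is the read-out, quantified by qRT-PCR against three housekeeping genes after 48 h chemical treatment of human HepaRG liver cells. Concentrations ran from 100 uM downward in half-log steps, vehicle 0.5% DMSO.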

[4] = read-out: Keratin 19 (KRT19), KRT19 (gene 3880); test: LTEA_HepaRG_KRT19: Life Technologies and Expression Analysis (LTEA) Assay for Keratin 19 (KRT19) using HepaRG (AID 2283512)
How it was run: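 Readout is qRT-PCR of KRT19 mRNA, normalized to ACTB, GAPDH and POLR2A, from HepaRG cells treated 48 h with eight-point half-log dilutions topping at 100 uM. Activity in either direction is scored relative to 0.5% DMSO vehicle.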

[5] = read-out: JUN Transcription Factor, JUN (gene 3725); test: LTEA_HepaRG_JUN: Life Technologies and Expression Analysis (LTEA) Assay for JUN Transcription Factor using HepaRG (AID 2283513)
How it was run: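 Differentiated HepaRG cells were exposed to chemicals for 48 h in serum-free induction medium, 8 concentrations from 100 uM in half-log steps, 0.5% DMSO vehicle, in duplicate. JUN mRNA was quantified by TaqMan qRT-PCR, normalized to ACTB, GAPDH, POLR2A.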

[6] = read-out: Lipase C (LIPC), LIPC (gene 3990); test: LTEA_HepaRG_LIPC: Life Technologies and Expression Analysis (LTEA) Assay for Lipase C (LIPC) using HepaRG (AID 2283514)
How it was run: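 Read-out is LIPC transcript level by TaqMan qRT-PCR, normalized to three housekeeping genes, after 48 h chemical treatment of human HepaRG liver cells. Curves span eight concentrations topping at 100 uM; activity in either direction scored relative to 0.5% DMSO.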

[7] = read-out: Lipoprotein lipase (LPL), LPL (gene 4023); test: LTEA_HepaRG_LPL: Life Technologies and Expression Analysis (LTEA) Assay for Lipoprotein lipase (LPL) using HepaRG (AID 2283515)
How it was run: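 Read-out is LPL transcript level by qRT-PCR, normalized to three housekeeping genes and fitted bidirectionally against the DMSO control. Human HepaRG cells received chemicals for 48 h at up to 100 uM.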

[8] = read-out: MicroRNA 122 (MIR122), gene 406906; test: LTEA_HepaRG_MIR122: Life Technologies and Expression Analysis (LTEA) Assay for MicroRNA 122 (MIR122) using HepaRG (AID 2283516); note: the transcript read is the microRNA miR-122
How it was run: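 Differentiated human HepaRG cells were exposed 48 h in serum-free induction medium to eight half-log concentrations (top 100 uM, 0.5% DMSO). Transcript level was measured by TaqMan qRT-PCR, normalized to ACTB, GAPDH and POLR2A, and fitted bidirectionally versus DMSO.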

[9] = read-out: matrix metalloproteinase-10 (MMP10), MMP10 (gene 4319); test: LTEA_HepaRG_MMP10: Life Technologies and Expression Analysis (LTEA) Assay for matrix metalloproteinase-10 (MMP10) using HepaRG (AID 2283517)
How it was run: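 Gain or loss of MMP10 mRNA is fitted relative to the 0.5% DMSO vehicle. The human hepatic line HepaRG receives a 48-hour serum-free exposure, in duplicate, with a maximum concentration of 100 uM.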

MYC, MYC (gene 4609) = test: LTEA_HepaRG_MYC: Life Technologies and Expression Analysis (LTEA) Assay for MYC using HepaRG (AID 2283518)
How it was run: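 Expression changes were scored by TaqMan qRT-PCR with ACTB, GAPDH and POLR2A normalization. Cultures in serum-free induction medium received duplicate 8-point concentration series, highest 100 uM, for 48 h; DMSO (0.5%) served as baseline.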

[10] = read-out: matrix metalloproteinase-3 (MMP3), MMP3 (gene 4314); test: LTEA_HepaRG_MMP3: Life Technologies and Expression Analysis (LTEA) Assay for matrix metalloproteinase-3 (MMP3) using HepaRG (AID 2283519)
How it was run: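 HepaRG, human; 48 h dosing, 8 conc. (max 100 uM, half-log), duplicate, 0.5% DMSO. Readout: MMP3 transcript by Fluidigm TaqMan qRT-PCR, ACTB/GAPDH/POLR2A-normalised. Gain or loss fitted vs DMSO.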

[11] = read-out: Paternally Expressed 10 (PEG10), PEG10 (gene 23089); test: LTEA_HepaRG_PEG10: Life Technologies and Expression Analysis (LTEA) Assay for Paternally Expressed 10 (PEG10) using HepaRG (AID 2283520)
How it was run: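 Differentiated HepaRG cells, plated 48 h then switched to serum-free induction medium, were exposed in duplicate for 48 h to eight half-log concentrations topping at 100 uM in 0.5% DMSO. PEG10 mRNA was quantified by TaqMan qRT-PCR, normalised to ACTB, GAPDH and POLR2A.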

[12] = read-out: Nuclear factor NF-kappa-B p105 subunit (Homo sapiens) (UniProt P19838); test: LTEA_HepaRG_NFKB1: Life Technologies and Expression Analysis (LTEA) Assay for Nuclear Factor Kappa B Subunit 1 (NFKB1) using HepaRG (AID 2283521)
How it was run: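 Differentiated human HepaRG cells in serum-free induction medium with 0.5% DMSO were exposed for 48 h to eight half-log concentrations, top 100 uM, in duplicate. NFKB1 mRNA measured by Fluidigm TaqMan qRT-PCR, normalised to ACTB, GAPDH and POLR2A; bidirectional fit versus DMSO.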

[13] = read-out: Protein phosphatase 2A (PPP2R4), PTPA (gene 5524); test: LTEA_HepaRG_PPP2R4: Life Technologies and Expression Analysis (LTEA) Assay for Protein phosphatase 2A (PPP2R4) using HepaRG (AID 2283522)
How it was run: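 Differentiated HepaRG cells in serum-free induction medium were exposed in duplicate for 48 h to eight concentrations, top 100 uM with half-log dilutions, in 0.5% DMSO. PPP2R4 mRNA was quantified by TaqMan qRT-PCR, normalized to ACTB, GAPDH and POLR2A.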

[14] = read-out: Phosphatase and tensin (PTEN), PTEN (gene 5728); test: LTEA_HepaRG_PTEN: Life Technologies and Expression Analysis (LTEA) Assay for Phosphatase and tensin (PTEN) using HepaRG (AID 2283523)
How it was run: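 Read-out is PTEN transcript level by multiplexed TaqMan qRT-PCR after 48 h chemical treatment of human HepaRG cultures in serum-free induction medium. Concentrations spanned 100 uM downward in half-log steps, 0.5% DMSO throughout; activity fitted in both directions against vehicle.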

[15] = read-out: solute carrier (SLC22A1), SLC22A1 (gene 6580); test: LTEA_HepaRG_SLC22A1: Life Technologies and Expression Analysis (LTEA) Assay for solute carrier (SLC22A1) using HepaRG (AID 2283524)
How it was run: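 HepaRG (human liver line), 48 h dosing in serum-free induction medium; 8 conc., half-log down from 100 uM, 0.5% DMSO vehicle, duplicates. Endpoint: SLC22A1 mRNA, qRT-PCR, housekeeping-normalized; gain/loss fit vs DMSO.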

[16] = read-out: Pyruvate Dehydrogenase Kinase 4 (PDK4), PDK4 (gene 5166); test: LTEA_HepaRG_PDK4: Life Technologies and Expression Analysis (LTEA) Assay for Pyruvate Dehydrogenase Kinase 4 (PDK4) using HepaRG (AID 2283525)
How it was run: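 In this multiplexed human HepaRG expression assay, cells are treated 48 h with test chemicals across an eight-point range starting at 100 uM. PDK4 mRNA changes, normalized to ACTB/GAPDH/POLR2A, are fitted in both directions relative to vehicle.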

[17] = read-out: NAD(P)H dehydrogenase [quinone] 1 (NQO1), NQO1 (gene 1728); test: LTEA_HepaRG_NQO1: Life Technologies and Expression Analysis (LTEA) Assay for NAD(P)H dehydrogenase [quinone] 1 (NQO1) using HepaRG (AID 2283526)
How it was run: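 Differentiated HepaRG cells, plated 48 h and then switched to serum-free induction medium, were exposed in duplicate for 48 h to 8-point half-log concentrations up to 100 uM in 0.5% DMSO. mRNA measured by qRT-PCR, normalized to ACTB, GAPDH, POLR2A; bidirectional fit versus DMSO.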

[18] = read-out: Nuclear factor erythroid 2-related factor 2 (Homo sapiens) (UniProt Q16236); test: LTEA_HepaRG_NFE2L2: Life Technologies and Expression Analysis (LTEA) Assay for Nuclear factor erythroid 2-related factor 2 (NFE2L2) Transcription Factor using HepaRG (AID 2283527)
How it was run: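 Transcript level of NFE2L2 is the read-out, measured by microfluidic TaqMan qRT-PCR and normalized to three housekeeping genes. Human HepaRG cultures received test chemical for 48 h at up to 100 uM in half-log steps. Gain or loss of signal is fitted relative to 0.5% DMSO.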

[19] = read-out: succinate dehydrogenase complex iron sulfur subunit B (SDHB), SDHB (gene 6390); test: LTEA_HepaRG_SDHB: Life Technologies and Expression Analysis (LTEA) Assay for succinate dehydrogenase complex iron sulfur subunit B (SDHB) using HepaRG (AID 2283528)
How it was run: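 HepaRG cells (~100,000/well, plated 48 h) exposed in duplicate for 48 h in serum-free induction medium to 8-point half-log series from 100 uM in 0.5% DMSO; mRNA by qRT-PCR normalised to ACTB, GAPDH, POLR2A; bidirectional fit versus DMSO.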

Measured: AC50

Nuclear factor erythroid 2-related factor 2 (Homo sapiens), sequence (Q16236 whole entry, looked up): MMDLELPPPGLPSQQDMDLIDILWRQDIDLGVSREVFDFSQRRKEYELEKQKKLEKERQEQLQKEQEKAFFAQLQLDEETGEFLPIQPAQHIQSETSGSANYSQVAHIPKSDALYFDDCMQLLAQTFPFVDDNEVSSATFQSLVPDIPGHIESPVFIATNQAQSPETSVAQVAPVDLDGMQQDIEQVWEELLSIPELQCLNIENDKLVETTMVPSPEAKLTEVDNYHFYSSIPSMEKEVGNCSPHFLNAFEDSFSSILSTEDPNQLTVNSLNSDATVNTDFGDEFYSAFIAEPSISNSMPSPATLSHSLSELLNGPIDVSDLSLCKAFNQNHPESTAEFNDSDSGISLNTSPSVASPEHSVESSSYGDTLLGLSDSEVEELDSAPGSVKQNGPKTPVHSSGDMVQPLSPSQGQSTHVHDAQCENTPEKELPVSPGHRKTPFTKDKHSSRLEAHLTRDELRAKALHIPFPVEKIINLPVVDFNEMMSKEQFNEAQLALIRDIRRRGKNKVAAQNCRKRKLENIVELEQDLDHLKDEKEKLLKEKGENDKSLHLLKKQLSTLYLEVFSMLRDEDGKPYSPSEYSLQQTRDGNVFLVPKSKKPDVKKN
Nuclear factor NF-kappa-B p105 subunit (Homo sapiens), sequence (P19838 whole entry, looked up): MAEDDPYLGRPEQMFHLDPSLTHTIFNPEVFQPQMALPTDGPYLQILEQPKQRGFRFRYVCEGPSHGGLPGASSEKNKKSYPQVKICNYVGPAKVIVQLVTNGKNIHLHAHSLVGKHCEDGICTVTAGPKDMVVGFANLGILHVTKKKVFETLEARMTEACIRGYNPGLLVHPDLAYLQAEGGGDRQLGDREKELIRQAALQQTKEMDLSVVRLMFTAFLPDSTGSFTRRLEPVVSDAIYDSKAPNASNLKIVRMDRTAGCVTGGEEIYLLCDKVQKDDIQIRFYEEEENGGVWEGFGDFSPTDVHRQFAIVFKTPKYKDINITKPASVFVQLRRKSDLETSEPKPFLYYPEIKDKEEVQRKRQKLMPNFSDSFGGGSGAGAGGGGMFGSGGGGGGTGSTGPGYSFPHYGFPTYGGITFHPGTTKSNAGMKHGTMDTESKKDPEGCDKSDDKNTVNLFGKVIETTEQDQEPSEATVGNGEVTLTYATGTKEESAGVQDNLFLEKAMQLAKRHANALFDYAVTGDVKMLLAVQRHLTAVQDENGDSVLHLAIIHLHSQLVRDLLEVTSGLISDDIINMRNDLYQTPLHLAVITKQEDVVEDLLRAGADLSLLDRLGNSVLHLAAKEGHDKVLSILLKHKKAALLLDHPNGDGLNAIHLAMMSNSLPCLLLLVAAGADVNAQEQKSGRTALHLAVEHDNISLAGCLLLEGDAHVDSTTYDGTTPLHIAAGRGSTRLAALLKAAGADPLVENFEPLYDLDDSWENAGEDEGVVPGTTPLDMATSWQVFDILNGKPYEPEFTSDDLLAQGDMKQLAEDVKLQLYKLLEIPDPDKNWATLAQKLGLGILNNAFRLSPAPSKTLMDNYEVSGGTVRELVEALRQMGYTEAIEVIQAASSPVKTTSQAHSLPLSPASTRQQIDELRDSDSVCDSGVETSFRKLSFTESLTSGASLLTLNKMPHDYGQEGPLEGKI

COc1cccc(-c2ccc(/C=C\CN3CCCCCC3)cc2Cl)c1
inactive: [2] | [8] | [13] | [14] | [17] | [19]
active: [1] 74.8 µM | [3] 79.3 µM | [4] 45.2 µM | [5] 73.9 µM | [6] 70.6 µM | [7] 79 µM | [9] 71.3 µM | MYC, MYC (gene 4609) 81.1 µM | [10] 69.3 µM | [11] 59 µM | [12] 45.2 µM | [15] 74.4 µM | [16] 74.1 µM | [18] 65.7 µM

CC(O)CN(CCN(CC(C)O)CC(C)O)CC(C)O (stereo unspecified)
active: [13] 12.5 µM | [18] 12.6 µM
not listed: [12]
inactive: all other assays above

C1N2CN3CN1CN(C2)C3
inactive: all assays above

O=P(OC(CCl)CCl)(OC(CCl)CCl)OC(CCl)CCl
active: [1] 79.6 µM | [4] 50 µM | [6] 65.3 µM | [7] 91.3 µM | [8] 59.6 µM | MYC, MYC (gene 4609) 82.9 µM | [10] 23.3 µM | [11] 12.7 µM | [13] 85.3 µM | [15] 75.2 µM | [18] 83 µM | [19] 85 µM
inactive: [2] | [3] | [5] | [9] | [14] | [16] | [17]

CCCCCCc1ccc(O)cc1O
active: [16] 66.4 µM
not listed: [12]
inactive: all other assays above

CCOC(=O)CC(CC(=O)OCC)(OC(C)=O)C(=O)OCC
not listed: [12]
inactive: all other assays above

CCNc1ccccc1
not listed: [12]
inactive: all other assays above

CCc1cc(SCc2sc(-c3ccc(C(F)(F)F)cc3)nc2CN2CCN(c3ccc(OC)cc3)CC2)ccc1OCC(=O)O
active: [1] 86 µM | [2] 26.2 µM | [3] 9.11 µM | [4] 94 µM | [5] 88.8 µM | [6] 7.95 µM | [7] 27.9 µM | [8] 93.4 µM | [9] 7.31 µM | MYC, MYC (gene 4609) 7.43 µM | [11] 93.6 µM | [13] 22.4 µM | [14] 24.6 µM | [15] 8.47 µM | [16] 92.2 µM | [17] 8.39 µM | [18] 91.8 µM | [19] 93.7 µM
inactive: [10]

CC(C)=CCC/C(C)=C/CO
not listed: [12]
inactive: all other assays above

CCOc1cccc(-n2cc(C(=O)N3CCN(c4cc(C(=O)O)c5ccccc5c4)CC3)nc2-c2ccc(C)cc2)c1
inactive: [3] | [5] | [9] | MYC, MYC (gene 4609) | [10] | [12] | [18]
active: [1] 74.2 µM | [2] 68.9 µM | [4] 16.2 µM | [6] 31.3 µM | [7] 87.1 µM | [8] 30.4 µM | [11] 33.2 µM | [13] 86.4 µM | [14] 79.2 µM | [15] 29.9 µM | [16] 89.3 µM | [17] 78.4 µM | [19] 82.3 µM

Nc1nc2ncc(CNc3ccc(C(=O)N[C@@H](CCC(=O)O)C(=O)O)cc3)nc2c(=O)[nH]1
not listed: [12]
inactive: all other assays above

CCCCCCCCCCCCCCCO
not listed: [12]
inactive: all other assays above

C1=CCCC=CCCC=CCC1
inactive: all assays above
